High-throughput results from PubChem.
Tg IFNy HTS = blocks Toxoplasma gondii growth in the presence of IFN-gamma. actives 3.8% (n = 69,000). AID 1259416. Toxoplasma gondii growth in IFN-gamma-treated host cells; stronger effect = lower value. activity change, negative = inhibition, % (concentration not given with the values); in the data active = activity change below about -70%, passing the limit was not always enough;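 also: host cells are HeLa cells infected with Toxoplasma gondii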
* hit, by the source's call; ! = not confirmed by another sample. Shown is part of a subset that was picked to be rich in hits.

SMILES	Tg IFNy HTS
COc1cc2c(cc1OC)C1c3ccccc3N(Cc3ccccc3)C(=O)N1CC2 (stereo not drawn)	-3
O=C(c1ccco1)N1CCc2ncnc(NC3CC3)c2CC1	-86*
CCCn1ccnc1CN1CCc2[nH]cnc2C1Cc1ccccc1 (stereo not drawn)	-47
COc1ccc(S(=O)(=O)NC(C)c2nc(-c3ccncc3)n[nH]2)cc1 (stereo not drawn)	63
C#C[C@]1(O)CC[C@H]2[C@@H]3CCc4cc(OC)ccc4[C@H]3CC[C@@]21C	-6
COc1ccc(C[C@H]2CN(C)CC[C@H]2OC)cc1	1
Cc1ccc2c(c1)c(=O)c(C(=O)NC1CCN(Cc3ccccn3)CC1)cn2C	-7
Cc1cccc(CNc2nc(-c3nnc(-c4ccc(F)cc4)o3)nc3ccccc23)c1	-101*
CSc1cccc(NC(=O)CN2CCC3(CC2)N=C(c2cccc(Cl)c2)C(=O)N3)c1	-81
CCCCN(C(=O)c1cc2cccnc2n(Cc2ccc(F)cc2)c1=O)c1ccccc1	19
Cc1ccc(-c2csnn2)cc1NC(=O)CCS(=O)(=O)c1ccc(Cl)cc1	1
Cc1c(NC(=O)c2ncoc2-c2ccc(F)cc2)c(=O)n(-c2ccccc2)n1C	-32
CC(c1ccncc1)N(C)CC1CCNCC1 (stereo not drawn)	-1
CC(=O)C(Sc1nccc(-c2cccnc2)n1)C(C)=O	-58
CC(C)Cc1noc(C(C)NC2CCC3(CCNCC3)CC2)n1 (stereo not drawn)	-9
Cc1ccc(NC(=O)N2CCN(Cc3nc(-c4cccc(Cl)c4)oc3C)CC2)cc1C	-52
O=C(O)C1CC(N2CCOCC2)CCN1C(=O)c1ccccn1 (stereo not drawn)	1
COc1cccc(C(=O)NCCc2csc(-c3ccc(F)cc3)n2)c1	-68
CCC(C)NC(=O)c1nc(-c2ccc(C)cc2)n2c1CCCCC2 (stereo not drawn)	-92*
CN1C2CCN(C(=O)c3cccn3C)CC2C[C@H]1CN1CCCC1 (stereo partly drawn)	9
COc1ccc(-c2nc(C)c(CCNC(=O)C(=O)Nc3ccc(C)cc3)s2)cc1	31
CC(=O)N1CCC2(CC1)C(=O)N(c1ccc(C)nc1)CCN2Cc1ccccc1	-13
CCc1ccc(-c2cc3c(=O)n(Cc4nc(-c5ccccc5OC)oc4C)ccn3n2)cc1	426
CCOc1ccc(-c2cc3c(=O)n(Cc4nc(-c5ccc(C)cc5)oc4C)ccn3n2)cc1Cl	22
Cc1ccc2[nH]nc(C(=O)N3CCCC(N)CC3)c2c1 (stereo not drawn)	-40
SMILES	Tg IFNy HTS
Cc1noc(CN2CCOc3c(O)cc(-c4ccc(C)s4)cc3C2)n1	0
Cc1[nH]cnc1CN(Cc1ccc(F)cc1)Cc1ccco1	43
NC(=O)c1csc(-c2cccc(C(=O)O)c2)n1	-2
CN(C)c1ccc(-c2nc3ccccn3c2NCc2ccc(F)cc2)cc1	349
Oc1c(Cl)cc(Cl)cc1Sc1cc(Cl)cc(Cl)c1O	-84*!
Cc1nc(C)c(Oc2ccc(Cl)cc2Cl)c(Sc2cccc(C(F)(F)F)c2)n1	-107*
CCn1c(SC)nnc1C1CCN(C(=O)Nc2cccc(C(C)=O)c2)CC1	28
O=C(CCCCCn1c(=S)[nH]c2cc3c(cc2c1=O)OCO3)N1CCC(O)(c2cccc(C(F)(F)F)c2)CC1	3
COc1ccc(CNc2nc(C)nc(C)c2Oc2ccc(Cl)cc2Cl)cc1	-8
COc1cccc(CNC(=O)Cn2c(=O)ccc3cc(S(=O)(=O)N4CCC(C)CC4)ccc32)c1	-80*
Cc1cc(C(C)(C)CC(C)(C)C)ccc1OCCOCC[N+](C)(C)Cc1ccccc1	-85*
Cc1ccc(NC(=O)CN2C(=O)CCc3cc(S(=O)(=O)N4CCC(C)CC4)ccc32)cc1N(C)C	149
CCOc1nc2c(c(C)nn2-c2cccc(C)c2)c(C)c1CCC(=O)NCCc1c[nH]c2ccccc12	-79*
CC(=O)N1c2ccc(NC(=O)Cn3cnc4sc(C)cc4c3=O)cc2CC1C (stereo not drawn)	-51
Cc1cccc(-c2nnc(-c3nc(NCc4ccco4)c4ccccc4n3)o2)c1	-24
O=C(O)c1ccccc1Nc1ccccc1	-13
CCCc1cnc(C)nc1N1CC(c2ccccn2)C1	-2
Cc1cccc(CNC(=O)C2(Oc3cccnc3C)CCNCC2)c1C	4
COc1ccc(-c2nc(Cc3noc(-c4ccccc4F)n3)c(C)o2)cc1	-113*
COc1ccccc1-c1noc(-c2c(O)c3cc(C)ccc3[nH]c2=O)n1	-39
Cc1nc(-c2ccc(F)cc2)sc1CCNC(=O)c1cc2ccccc2oc1=O	19
Cc1ccc(NC(=O)c2ccc(CN3CCN(C)CC3)cc2)cc1Nc1nc(-c2cccnc2)cs1	4
COC(=O)[C@@]1(C)CCC[C@]2(C)c3ccc(O)c(C(C)C)c3CCC12 (stereo partly drawn)	-76*
CCOC(=O)c1nc(COc2ccccc2Cl)[nH]c(=O)c1C	-5
CN(C)C(=O)c1cccc(-c2ccc(C3[C@H]4CNC[C@@H]3N4S(=O)(=O)Cc3ccccc3)cc2)c1 (stereo partly drawn)	-13
SMILES	Tg IFNy HTS
CC(C)(C)c1cc(Cn2cnnc2)[nH]n1	2
CCOC(=O)c1cnc(N2CCOCC2)nc1N	185
O=C(CN1CCCC(c2nccnc2-n2ccnc2)C1)N1CCOCC1 (stereo not drawn)	4
CCN1c2cc(C)ccc2-n2cccc2C12CCN(C(=O)NC(C)C)CC2	-16
Cc1oc(-c2ccc(C(=O)NCc3cccs3)cc2)nc1CN1CCN(c2ccccc2)CC1	-57
O=C(NC(=S)Nc1cccnc1)c1ccccc1	-11
Cc1ccc2c(c1)NC1(CCN(S(=O)(=O)c3ccccc3Cl)CC1)c1cccn1-2	19
CN1C(=O)c2cc(NC(=O)c3ccc(C(F)(F)F)cc3)ccc2OC[C@@H]2O[C@@H](CC(=O)NCc3ccc4c(c3)OCO4)CC[C@@H]21	-82*
COCCC(=O)c1nc(-c2cn(CCOC)cn2)n2ccccc12	-44
CC(=O)Nc1nnc(SCC(=O)Nc2ccc(C)c(C)c2)s1	-1
O=C(NCCc1csc(-c2cccc(F)c2)n1)C(=O)Nc1cccc(Cl)c1	-33
Clc1ccc(C2(c3ccc(-c4cn[nH]c4)cc3)CCNCC2)cc1	-72*
CCCCN(CC)C(=O)c1ncn2c1CN(CC1CC1)S(=O)(=O)c1ccccc1-2	0
c1ccc2c(c1)CCN(c1nn3nnnc3c3ccccc13)C2	-40
O=C(CSc1cccc2cccnc12)OCC(=O)c1ccccc1	-89*
